Test results published in PubChem BioAssay AID1159580 (chemical genetic matrix, 2015).
Where “and” joins values, the source holds several entries; their conditions need not be identical. Equal values may be shown once. In all, about 5,500 compounds went through this assay and about 2,000 (36%) were called active. About 18% were inconclusive and are not listed. Cut-off read from the data, not from the text of the source: active = normalized growth mostly below about 0.91 (no sharp cut-off); inconclusive = no clear call, values can overlap the other calls; inactive = mostly above about 0.92. The list shows a part of the results.

Assay: chemical genetic growth profiling, strain panel (AID 1159580);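 note: tested at 20 µM; growth read once vehicle control cultures reached saturation at 30 °C; 1 = growth at the plate median or of vehicle wells; lower values mean less growth of the strain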
Details: growth OD

Measured: normalized growth

Cc1ccc(S(=O)(=O)NC(=O)NN2CCCCCC2)cc1
inactive: S. cerevisiae deletion strains, locus YJR075W, strain HOC1, stronger effect = lower value 1.03 | S. cerevisiae deletion strains, locus YKL009W, strain mrt4, stronger effect = lower value 1.03 | S. cerevisiae deletion strains, locus YKL068W, stronger effect = lower value 0.988 | S. cerevisiae deletion strains, locus YKL085W, strain MDH1 (second series), stronger effect = lower value 0.977 | S. cerevisiae deletion strains, locus YKL085W, strain MDH1, stronger effect = lower value 0.977 | S. cerevisiae deletion strains, locus YKL160W, strain elf1, stronger effect = lower value 0.957 | S. cerevisiae deletion strains, locus YKL190W, strain CNB1, stronger effect = lower value 1 | S. cerevisiae deletion strains, locus YKR001C, strain vps1, stronger effect = lower value 0.981 | S. cerevisiae deletion strains, locus YKR026C, strain gcn3, stronger effect = lower value 0.992 | S. cerevisiae deletion strains, locus YKR091W, strain srl3, stronger effect = lower value 0.983 | S. cerevisiae deletion strains, locus YLL001W, strain dnm1, stronger effect = lower value 0.982 | S. cerevisiae deletion strains, locus YLL026W, stronger effect = lower value 0.995 | S. cerevisiae deletion strains, locus YLL041C, strain sdh2, stronger effect = lower value 0.99 | S. cerevisiae deletion strains, locus YLR027C, strain aat2, stronger effect = lower value 0.99 | S. cerevisiae deletion strains, locus YLR039C, strain RIC1, stronger effect = lower value 0.954 | S. cerevisiae deletion strains, locus YLR058C, strain SHM2, stronger effect = lower value 0.992 | S. cerevisiae deletion strains, locus YLR102C, strain apc9, stronger effect = lower value 0.985 | S. cerevisiae deletion strains, locus YLR113W, strain HOG1, stronger effect = lower value 1.03 | S. cerevisiae deletion strains, locus YLR221C, strain rsa3, stronger effect = lower value 1.02 | S. cerevisiae deletion strains, locus YLR258W, strain gsy2, stronger effect = lower value 0.98 | S. cerevisiae deletion strains, locus YLR262C, strain YPT6 (second series), stronger effect = lower value 0.961 | S. cerevisiae deletion strains, locus YLR262C, strain YPT6, stronger effect = lower value 0.962 | S. cerevisiae deletion strains, locus YLR268W, strain sec22, stronger effect = lower value 0.983 | S. cerevisiae deletion strains, locus YLR320W, strain mms22, stronger effect = lower value 0.996 | S. cerevisiae deletion strains, locus YLR330W, strain CHS5, stronger effect = lower value 0.994 | S. cerevisiae deletion strains, locus YLR342W, strain FKS1 (second series), stronger effect = lower value 0.941 | S. cerevisiae deletion strains, locus YLR342W, strain FKS1, stronger effect = lower value 0.987 | S. cerevisiae deletion strains, locus YLR357W, strain rsc2, stronger effect = lower value 0.928 | S. cerevisiae deletion strains, locus YLR370C, strain arc18, stronger effect = lower value 0.968 | S. cerevisiae deletion strains, locus YLR371W, strain rom2, stronger effect = lower value 0.977 | S. cerevisiae deletion strains, locus YLR384C, strain iki3, stronger effect = lower value 0.992 | S. cerevisiae deletion strains, locus YLR418C, strain cdc73, stronger effect = lower value 0.989 | S. cerevisiae deletion strains, locus YML016C, strain PPZ1, stronger effect = lower value 0.991 | S. cerevisiae deletion strains, locus YML032C, strain rad52, stronger effect = lower value 0.992 | S. cerevisiae deletion strains, locus YML120C, strain ndi1, stronger effect = lower value 1 | S. cerevisiae deletion strains, locus YML124C, strain tub3, stronger effect = lower value 0.988 | S. cerevisiae deletion strains, locus YMR058W, strain fet3, stronger effect = lower value 0.994 | S. cerevisiae deletion strains, locus YMR078C, strain ctf18, stronger effect = lower value 0.968 | S. cerevisiae deletion strains, locus YMR125W, strain sto1, stronger effect = lower value 0.988 | S. cerevisiae deletion strains, locus YMR129W, stronger effect = lower value 0.987 | S. cerevisiae deletion strains, locus YMR205C, strain PFK2, stronger effect = lower value 1.01 | S. cerevisiae deletion strains, locus YMR223W, strain ubp8, stronger effect = lower value 0.97 | S. cerevisiae deletion strains, locus YMR231W, strain pep5, stronger effect = lower value 0.986 | S. cerevisiae deletion strains, locus YMR263W, strain SAP30, stronger effect = lower value 0.998 | S. cerevisiae deletion strains, locus YMR307W, strain GAS1, stronger effect = lower value 0.956 and 1 | S. cerevisiae deletion strains, locus YNL067W, strain RPL9B, stronger effect = lower value 1.02 | S. cerevisiae deletion strains, locus YNL071W, strain lat1, stronger effect = lower value 0.99 | S. cerevisiae deletion strains, locus YNL128W, strain TEP1, stronger effect = lower value 0.988 | S. cerevisiae deletion strains, locus YNL153C, strain GIM3, stronger effect = lower value 1.05 and 1 | S. cerevisiae deletion strains, locus YNL175C, strain NOP13, stronger effect = lower value 0.991 | S. cerevisiae deletion strains, locus YNL183C, strain NPR1, stronger effect = lower value 0.946 | S. cerevisiae deletion strains, locus YNL197C, strain WHI3, stronger effect = lower value 0.974 | S. cerevisiae deletion strains, locus YNL209W, strain ssb2, stronger effect = lower value 0.968 | S. cerevisiae deletion strains, locus YNL224C, strain SQS1, stronger effect = lower value 1 | S. cerevisiae deletion strains, locus YNL233W, strain BNI4, stronger effect = lower value 1.04 | S. cerevisiae deletion strains, locus YNL248C, strain rpa49, stronger effect = lower value 0.961 | S. cerevisiae deletion strains, locus YNL250W, strain rad50, stronger effect = lower value 0.949 | S. cerevisiae deletion strains, locus YNL271C, strain bni1, stronger effect = lower value 0.983 | S. cerevisiae deletion strains, locus YNL298W, strain CLA4, stronger effect = lower value 0.965 | S. cerevisiae deletion strains, locus YNL307C, strain MCK1, stronger effect = lower value 0.983 | S. cerevisiae deletion strains, locus YNL322C, strain KRE1 (second series), stronger effect = lower value 0.965 | S. cerevisiae deletion strains, locus YNL322C, strain KRE1, stronger effect = lower value 1 | S. cerevisiae deletion strains, locus YNR049C, strain mso1, stronger effect = lower value 0.967 | S. cerevisiae deletion strains, locus YNR052C, strain pop2, stronger effect = lower value 0.974 | S. cerevisiae deletion strains, locus YOL006C, strain TOP1, stronger effect = lower value 1.02 | S. cerevisiae deletion strains, locus YOL012C, strain htz1 1.06 | S. cerevisiae deletion strains, locus YOL147C, strain pex11, stronger effect = lower value 0.975 | S. cerevisiae deletion strains, locus YOR001W, strain rrp6, stronger effect = lower value 1.03 | S. cerevisiae deletion strains, locus YOR061W, strain CKA2, stronger effect = lower value 0.994 | S. cerevisiae deletion strains, locus YOR069W, strain VPS5, stronger effect = lower value 0.994 | S. cerevisiae deletion strains, locus YOR070C, strain gyp1, stronger effect = lower value 0.979 | S. cerevisiae deletion strains, locus YOR080W, strain dia2, stronger effect = lower value 0.979 | S. cerevisiae deletion strains, locus YOR083W, strain WHI5 (second series), stronger effect = lower value 0.971 | S. cerevisiae deletion strains, locus YOR083W, strain WHI5, stronger effect = lower value 0.927 | S. cerevisiae deletion strains, locus YOR106W, strain vam3, stronger effect = lower value 0.984 | S. cerevisiae deletion strains, locus YOR136W, strain idh2, stronger effect = lower value 0.984 | S. cerevisiae deletion strains, locus YOR144C, strain elg1, stronger effect = lower value 0.974 | S. cerevisiae deletion strains, locus YOR184W, strain ser1, stronger effect = lower value 1 | S. cerevisiae deletion strains, locus YOR231W, strain MKK1, stronger effect = lower value 1 | S. cerevisiae deletion strains, locus YOR265W, strain rbl2, stronger effect = lower value 1 | S. cerevisiae deletion strains, locus YOR270C, strain vph1, stronger effect = lower value 1.02 | S. cerevisiae deletion strains, locus YOR290C, strain snf2, stronger effect = lower value 0.957 | S. cerevisiae deletion strains, locus YOR316C, strain cot1, stronger effect = lower value 0.992 | S. cerevisiae deletion strains, locus YPL051W, strain arl3, stronger effect = lower value 0.969 | S. cerevisiae deletion strains, locus YPL078C, strain atp4, stronger effect = lower value 0.98 | S. cerevisiae deletion strains, locus YPL106C, strain sse1, stronger effect = lower value 0.957 | S. cerevisiae deletion strains, locus YPL240C, strain hsp82, stronger effect = lower value 0.988 | S. cerevisiae deletion strains, locus YPL241C, strain CIN2, stronger effect = lower value 0.999 | S. cerevisiae deletion strains, locus YPL256C, strain CLN2, stronger effect = lower value 1.01 | S. cerevisiae deletion strains, locus YPR119W, strain clb2, stronger effect = lower value 0.983 | S. cerevisiae deletion strains, locus YPR141C, strain kar3, stronger effect = lower value 0.976 | S. cerevisiae deletion strains, locus YPR163C, strain tif3, stronger effect = lower value 0.982 | S. cerevisiae deletion strains, locus YPR167C, strain met16, stronger effect = lower value 0.991 | S. cerevisiae deletion strains, strain wtn01, stronger effect = lower value 1.01 | S. cerevisiae strains, strain wild type, stronger effect = lower value 1
